Source: PubChem BioAssay AID1159580 (chemical genetic matrix, 2015)
Where “and” joins values, the source holds several entries; their conditions need not be identical. Equal values may be shown once. Screen size: about 5,500 compounds; about 2,000 (36%) were called active. Not shown: some 18% with an inconclusive outcome. Rule as the data show it: active = normalized growth mostly below about 0.91 (no sharp cut-off); inconclusive = no clear call, values can overlap the other calls; inactive = mostly above about 0.92. The list shows a part of the results.

Experiment: chemical genetic growth profiling, strain panel (AID 1159580);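 also: tested at 20 µM; growth read once vehicle control cultures reached saturation at 30 °C; 1 = growth at the plate median or of vehicle wells; lower values mean less growth of the strain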
Details: S. cerevisiae deletion strains, growth OD

Measured: normalized growth

O=C(CCCN1CCC2(CC1)C(=O)NCN2c1ccccc1)c1ccc(F)cc1
inactive: locus YAL021C, strain ccr4, hits give low values 0.956 | locus YAL026C, strain drs2, hits give low values 0.981 | locus YAL030W, strain snc1, hits give low values 0.983 | locus YAL040C, strain CLN3, hits give low values 0.989 | locus YBL061C, strain skt5, hits give low values 0.979 | locus YBR009C, strain hhf1, hits give low values 1.02 | locus YBR021W, strain FUR4, hits give low values 1 | locus YBR023C, strain chs3, hits give low values 0.995 | locus YBR171W, strain sec66, hits give low values 0.965 | locus YBR229C, strain ROT2, hits give low values 0.964 | locus YBR231C, strain swc5, hits give low values 1.04 | locus YBR279W, strain paf1, hits give low values 0.983 | locus YCL016C, strain dcc1, hits give low values 0.975 | locus YCL029C, strain bik1, hits give low values 0.995 | locus YCL061C, strain MRC1 (second series), hits give low values 0.999 | locus YCL061C, strain MRC1, hits give low values 0.981 | locus YCL069W, strain vba3, hits give low values 0.98 | locus YCR088W, strain abp1, hits give low values 0.982 | locus YDL005C, strain med2, hits give low values 0.961 | locus YDL035C, strain GPR1, hits give low values 0.992 | locus YDL040C, strain nat1, hits give low values 0.982 | locus YDL074C, strain BRE1, hits give low values 0.972 | locus YDL101C, strain DUN1, hits give low values 0.984 | locus YDL134C, strain PPH21, hits give low values 1.01 | locus YDL185W, strain tfp1, hits give low values 0.969 | locus YDL192W, strain arf1, hits give low values 0.997 | locus YDR001C, strain nth1, hits give low values 0.979 | locus YDR069C, strain doa4, hits give low values 0.946 | locus YDR101C, strain arx1, hits give low values 0.988 | locus YDR137W, strain rgp1, hits give low values 0.993 | locus YDR150W, strain NUM1, hits give low values 0.996 | locus YDR159W, strain sac3, hits give low values 0.998 | locus YDR162C, strain NBP2, hits give low values 0.999 | locus YDR195W, strain ref2 1.01 | locus YDR297W, strain sur2, hits give low values 0.981 | locus YDR318W, strain mcm21, hits give low values 0.993 | locus YDR334W, strain swr1, hits give low values 0.969 | locus YDR335W, strain msn5, hits give low values 0.966 | locus YDR363W, strain ESC2, hits give low values 0.999 | locus YDR388W, hits give low values 0.996 | locus YDR392W, strain spt3, hits give low values 0.881 | locus YDR502C, strain sam2, hits give low values 0.989 | locus YEL003W, strain gim4, hits give low values 0.991 | locus YEL037C, strain rad23, hits give low values 0.983 | locus YEL061C, strain CIN8 (second series), hits give low values 0.992 | locus YEL061C, strain CIN8, hits give low values 0.988 | locus YER002W, strain NOP16, hits give low values 0.993 | locus YER015W, strain faa2, hits give low values 1 | locus YER016W, strain bim1, hits give low values 0.936 | locus YER110C, hits give low values 0.99 | locus YER111C, strain swi4, hits give low values 0.966 | locus YER155C, strain BEM2 (second series), hits give low values 0.966 | locus YER155C, strain BEM2, hits give low values 1 | locus YER167W, strain BCK2, hits give low values 0.995 | locus YFR010W, strain ubp6, hits give low values 1 | locus YGL078C, strain dbp3, hits give low values 0.994 | locus YGL086W, strain mad1, hits give low values 0.988 | locus YGL167C, strain pmr1, hits give low values 0.922 | locus YGL173C, strain kem1, hits give low values 0.998 | locus YGL227W, strain vid30, hits give low values 0.993 | locus YGL240W, strain doc1, hits give low values 0.991 | locus YGL248W, strain PDE1, hits give low values 0.975 | locus YGL253W, strain hxk2, hits give low values 0.993 | locus YGR078C, strain PAC10, hits give low values 0.967 | locus YGR135W, strain pre9, hits give low values 0.997 | locus YGR229C, strain SMI1, hits give low values 0.994 and 0.978 | locus YGR252W, strain gcn5, hits give low values 0.96 | locus YHR013C, strain ard1, hits give low values 0.91 | locus YHR027C, strain rpn1, hits give low values 0.994 | locus YHR030C, strain SLT2, hits give low values 1 and 0.988 | locus YHR079C, strain IRE1 (second series), hits give low values 0.989 | locus YHR079C, strain IRE1, hits give low values 1.01 | locus YHR094C, strain hxt1, hits give low values 0.998 | locus YHR129C, strain ARP1, hits give low values 1 | locus YHR142W, strain chs7, hits give low values 0.964 | locus YHR200W, strain rpn10, hits give low values 0.987 | locus YIL066C, strain RNR3, hits give low values 0.972 | locus YIL073C, strain SPO22, hits give low values 1.07 | locus YIL125W, strain kgd1, hits give low values 0.984 | locus YIR030C, strain dcg1, hits give low values 0.994 | locus YJL092W, strain hpr5, hits give low values 0.974 | locus YJL095W, strain BCK1 (second series), hits give low values 0.982 | locus YJL095W, strain BCK1, hits give low values 0.968 and 1.01 | locus YJL115W, strain asf1, hits give low values 0.966 | locus YJL129C, strain trk1, hits give low values 0.949 | locus YJL134W, strain LCB3, hits give low values 1 | locus YJL154C, strain vps35, hits give low values 0.969 | locus YJL164C, strain tpk1, hits give low values 0.984 | locus YJL166W, strain qcr8, hits give low values 0.99 | locus YJL168C, strain set2, hits give low values 0.986 | locus YJL187C, strain SWE1 (second series), hits give low values 0.969 | locus YJR043C, strain POL32, hits give low values 0.997 | locus YJR066W, strain TOR1, hits give low values 0.938 | locus YJR075W, strain HOC1, hits give low values 0.985 and 0.996
